In PubChem BioAssay (Tox21) one finds Potency, outcome and activity change, positive = activation data, which are given here for 8 compounds.

Assay [1] can be described thus: qHTS assay to identify small molecule antagonists of the estrogen related receptor (ERR) signaling pathway from Tox21 library - cell viability counter screen (AID 1224834). Further: nearly all actives have a fitted effect of over 30% in size. Further: potency means the concentration at half of the fitted maximal effect. The method, boiled down:
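Cytotoxicity of test substances is gauged in the same ERR cells used for the antagonist screen, after 17.5 h of compound treatment at 37 C, by CellTiter-Fluor fluorescence measured after 30 min.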

Assay [2] addresses Luciferin 4-monooxygenase (Photinus pyralis) (UniProt P08659). Briefly: qHTS assay to identify small molecule inhibitors of firefly luciferase (AID 1224835). Further: nearly all actives have a fitted effect of over 25% in size. Further: potency means the concentration at half of the fitted maximal effect. The method, boiled down:
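Biochemical qHTS: compounds run as interplate titrations against purified firefly enzyme, with D-luciferin and ATP each at its KM concentration. Light output recorded by CCD imaging.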
On the technique in general: Quantitative high-throughput screening tests each substance at several concentrations.

Assay [3] is described as follows: qHTS assay to identify small molecule agonists of the constitutive androstane receptor (CAR) signaling pathway - cell viability counter screen (AID 1224836). Further: nearly all actives have a fitted effect of over 45% in size. Further: potency means the concentration at half of the fitted maximal effect. The method, boiled down:
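Double-stable HepG2 hepatoma cells (hCAR plus CYP2B6-2.2kb) are treated for 23 h at 37 C with test compounds in 15-point concentration series. PK11195 at 0.75 uM final is co-added. Cell viability is quantified by CellTiter-Fluor.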

Assay [4] in a line: qHTS assay to identify small molecule antagonists of the constitutive androstane receptor (CAR) signaling pathway - cell viability counter screen (AID 1224837). Further: nearly all actives have a fitted effect of over 45% in size. Further: potency means the concentration at half of the fitted maximal effect. In short, it runs like this:
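Multiplexed cytotoxicity read-out for the CAR antagonist screen: double-stable HepG2-CYP2B6-hCAR cells co-treated with 50 nM CITCO (final) and compound over 15 concentrations, incubated 23 hr, then assessed by CellTiter-Fluor fluorescence.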

Assay [5] has as its target Nuclear receptor subfamily 1 group I member 3 (Homo sapiens) (UniProt Q14994). The assay is described as follows: qHTS assay to identify small molecule antagonists of the constitutive androstane receptor (CAR) signaling pathway (AID 1224838). Further: on the % scale 0 is the no-effect control and ±100 the full control effect; nearly all actives have a fitted effect of over 40% in size. The method, boiled down:
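Compounds were titrated across 15 concentrations onto HepG2 cells double-stably expressing hCAR and a CYP2B6-2.2kb reporter, together with 50 nM CITCO (final). After 24 h at 37 C, luciferase activity was measured by luminescence.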

Assay [6] can be described thus: qHTS assay to identify small molecule antagonists of the estrogen related receptor signaling pathway with the pleiotropic PPARgamma coactivator (PGC) from Tox21 10K library - cell viability counter screen (AID 1224840; active means well fitted cell-killing curve with a large enough effect in the repeat runs, not every such curve was filed as active; further: nearly all actives have a fitted effect of over 40% in size; further: potency means the concentration at half of the fitted maximal effect). The method, boiled down:
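Step one, plate 2,000 PGC/ERR cells per well; step two, incubate 6 h at 37 C/5% CO2; step three, pin-transfer compounds; step four, incubate 17.5 h; step five, add CellTiter-Fluor and read fluorescence after 30 min.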

Assay [7] concerns the target Thyrotropin receptor (Homo sapiens) (UniProt P16473). Briefly: qHTS assay to identify small molecule agonists of the thyroid stimulating hormone receptor (TSHR) signaling pathway (AID 1224843; calls by dose curve; further: nearly all actives have a fitted effect of over 45% in size; further: potency means the concentration at half of the fitted maximal effect; on activation: on the % scale 0 is the no-effect control and ±100 the full control effect). The method, boiled down: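 Steps: seed 800 TSHR-HEK293 cells per well; add test compound and hold 30 min at ambient temperature; dispense cAMP-d2 then anti-cAMP cryptate; incubate 1 h at ambient; measure fluorescence intensity.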

Assay [8] is described as follows: qHTS assay to identify small molecule agonists of the hypoxia (HIF-1) signaling pathway - cell viability counter screen (AID 1224844; calls by dose curve; further: on the % scale 0 is the no-effect control and ±100 the full control effect; nearly all actives have a fitted effect of over 50% in size). In short, it runs like this:
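Tox21 10K compounds were added to HRE-bla ME-180 cells (0.5% dialyzed FBS) and incubated 17 hrs at 37C; ATP-based CellTiter-Glo luminescence then reported cell viability in the same wells.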

Assay [9] in a line: qHTS assay to identify small molecule agonists of H2AX (AID 1224845; active means well fitted activation curve with a large enough effect in the signal ratio in the repeat runs, not every such curve was filed as active; the % refers to the signal ratio; further: potency means the concentration at half of the fitted maximal effect). In short, it runs like this: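 Wild-type CHO-K1 cells, plated overnight, exposed 3hr at 37C to 15 concentrations (0.76% DMSO final). Lysed, then HTRF anti-pH2AX (S139) cryptate and anti-H2AX-d2 antibodies, 24 hr room temperature; 665/620 nm emission read.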
Assay [10] is described as follows: qHTS assay to identify small molecule agonists of H2AX - cell viability counter screen (AID 1224847; calls by dose curve; further: nearly all actives have a fitted effect of over 30% in size; further: potency means the concentration at half of the fitted maximal effect). In short, it runs like this: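 For this counter screen, overnight-attached CHO-K1 cells received test compounds (15 concentrations, 0.76% DMSO final); 3 hr later at 37C, CellTiter-Glo reagent was added and luminescence recorded after 30 min at room temperature.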

Assay [11] in a line: qHTS RealTime-Glo MT Cell Viability Assay in HepG2 cells - 24 hour (AID 1224867). Further: nearly all actives have a fitted effect of over 50% in size. Further: potency means the concentration at half of the fitted maximal effect. The method, boiled down: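 Viability was tracked continuously by NanoLuc luminescence from prosubstrate reduced by living HepG2 cells, at successive time points over 40 h of compound exposure. Cells with reagent were preincubated 5 h at 37 °C before compound addition.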
Assay [12] is described as follows: qHTS RealTime-Glo MT Cell Viability Assay in HEK293 cells - 32 hour (AID 1224868). Further: nearly all actives have a fitted effect of over 50% in size. Further: potency means the concentration at half of the fitted maximal effect. In short, it runs like this:
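Viability tracked continuously by luminescence as live cells reduce a prosubstrate for NanoLuc; HEK293 cells preincubated 5 h, compound-treated at 37 C, and read at 0, 8, 16, 24, 32 and 40 h.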

Assay [13] in a line: A CellTox Green Cytotoxicity Assay to monitor cytotoxicity in HEK293 cells - 0 hour (AID 1224869). Further: nearly all actives have a fitted effect of over 50% in size. Further: potency means the concentration at half of the fitted maximal effect. On Cytotoxicity: on the % scale 0 is the no-effect control and ±100 the full control effect. In short, it runs like this:
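Cytotoxicity was tracked continuously in HEK293 cells by a DNA-binding dye excluded from viable cells. Compounds were transferred in DMSO 5 h after seeding; fluorescence was recorded at intervals up to 40 h.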

Assay [14] in a line: qHTS RealTime-Glo MT Cell Viability Assay in HepG2 cells - 40 hour (AID 1224870). Further: nearly all actives have a fitted effect of over 50% in size. Further: potency means the concentration at half of the fitted maximal effect. In short, it runs like this:
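HepG2 cells (600/well) mixed with RealTime-Glo MT reagent, settled 5 h at 37 C/5% CO2 before compound addition. Nonlytic NanoLuc luminescence from viable-cell prosubstrate reduction read repeatedly during 40 h treatment at 37 C.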

For assay [15], the target named is Nuclear receptor subfamily 1 group I member 3 (Homo sapiens) (UniProt Q14994). The assay is described as follows: qHTS assay to identify small molecule agonists of the constitutive androstane receptor (CAR) signaling pathway (AID 1224839). Further: nearly all actives have a fitted effect of over 15% in size. Further: potency means the concentration at half of the fitted maximal effect.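 On activation: HepG2 cells stably carrying human CAR and a CYP2B6 luciferase reporter; on the % scale 0 is the no-effect control and ±100 the full control effect.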 In short, it runs like this: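 Readout: firefly luciferase luminescence via ONE-Glo. System: HepG2 double-stable for hCAR and CYP2B6-2.2kb. Conditions: 15-point compound titration, PK11195 at 0.75 uM final, 24 h incubation.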

Assay [16] is described as follows: qHTS assay to identify small molecule agonists of the hypoxia (HIF-1) signaling pathway (AID 1224846; active means well fitted activation curve with a large enough effect in the signal ratio in the repeat runs, not every such curve was filed as active; the % refers to the signal ratio; further: on the % scale 0 is the no-effect control and ±100 the full control effect). In short, it runs like this:
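Steps: seed ME-180 HRE-bla cells (2,000/well, 0.5% dialyzed FBS); incubate 5 hrs at 37C; pin-transfer compounds or DMSO; incubate 17 hrs; add LiveBLAzer B/G substrate CCF4-AM; measure reporter activation by FRET.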

Assay [17] is described as follows: qHTS assay to identify small molecule antagonists of the estrogen related receptor signaling pathway with the pleiotropic PPARgamma coactivator (PGC) from Tox21 10K library (AID 1224841; call rule not given here). In short, it runs like this: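 Antagonism in this quantitative HTS is taken from loss of luciferase signal in PGC/ERR cells. Cells (2,000/well) are treated with compounds in DMSO after a 6 h settling period and read by One-Glo luminescence after 18 h.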

A short description of assay [18]: qHTS assay to identify small molecule agonists of the estrogen related receptor signaling pathway with the pleiotropic PPARgamma coactivator (PGC) from Tox21 10K library (AID 1224842). Further: on the % scale 0 is the no-effect control and ±100 the full control effect; nearly all actives have a fitted effect of over 15% in size. In short, it runs like this: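 PGC/ERR reporter cell line, 2,000 cells per well, incubated 6 h at 37 C before 23 nL compound in DMSO was added. After 18 h at 37 C, One-Glo luminescence read following 30 min at room temperature.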

Assay [19] can be described thus: qHTS assay to identify small molecule antagonists of the estrogen related receptor (ERR) signaling pathway from Tox21 library (AID 1224848). The method, boiled down: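 Luminescent reporter read-out (ONE-Glo) from NTP's ERR cell line after 18 h treatment at 37 C with DMSO-dissolved Tox21 compounds; cells pre-plated 6 h beforehand at 2,000 per well.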
A short description of assay [20]: qHTS assay to identify small molecule agonists of the estrogen related receptor (ERR) signaling pathway from Tox21 library (AID 1224849; calls by dose curve; further: on the % scale 0 is the no-effect control and ±100 the full control effect; nearly all actives have a fitted effect of over 15% in size). The following applies: ERR reporter cell line, ONE-Glo luciferase, 18 h. In short, it runs like this:
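Agonist signal is luciferase luminescence from an ERR reporter cell line treated 18 h at 37 C with DMSO-dissolved compounds, read 30 min after ONE-Glo addition at room temperature.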

SMILES strings stand for the structures. Where “and” joins values, the source holds several entries; their conditions need not be identical. Identical values can stand only once. Results filed as inconclusive are left out. More than one record can exist for a structure, and the calls need not agree. Calls of active or inactive are those of the source. Unless noted, the call rests on the fitted dose curve; in most records, active means well fitted curve in the direction sought with a large enough effect in the repeat runs; inconclusive means weak or mixed curves; inactive means no such curve, though single readings can be large; an effect the other way counts as inactive or inconclusive.

Sequence of Luciferin 4-monooxygenase (Photinus pyralis) (P08659 whole entry, looked up): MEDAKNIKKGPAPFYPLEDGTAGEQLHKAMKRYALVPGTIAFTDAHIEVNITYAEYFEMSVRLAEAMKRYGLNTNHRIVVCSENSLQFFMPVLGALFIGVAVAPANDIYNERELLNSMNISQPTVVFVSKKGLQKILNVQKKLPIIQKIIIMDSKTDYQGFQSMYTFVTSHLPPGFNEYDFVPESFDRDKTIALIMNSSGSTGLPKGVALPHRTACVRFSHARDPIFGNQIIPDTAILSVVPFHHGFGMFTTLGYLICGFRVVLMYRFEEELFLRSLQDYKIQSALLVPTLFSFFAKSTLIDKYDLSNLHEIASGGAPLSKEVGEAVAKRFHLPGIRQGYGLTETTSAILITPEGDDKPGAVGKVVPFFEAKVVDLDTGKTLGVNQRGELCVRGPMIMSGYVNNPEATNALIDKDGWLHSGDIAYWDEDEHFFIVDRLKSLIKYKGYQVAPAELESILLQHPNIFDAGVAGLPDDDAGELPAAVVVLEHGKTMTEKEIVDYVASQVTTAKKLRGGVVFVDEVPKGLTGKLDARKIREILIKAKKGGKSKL
Sequence of Nuclear receptor subfamily 1 group I member 3 (Homo sapiens) (Q14994 whole entry, looked up): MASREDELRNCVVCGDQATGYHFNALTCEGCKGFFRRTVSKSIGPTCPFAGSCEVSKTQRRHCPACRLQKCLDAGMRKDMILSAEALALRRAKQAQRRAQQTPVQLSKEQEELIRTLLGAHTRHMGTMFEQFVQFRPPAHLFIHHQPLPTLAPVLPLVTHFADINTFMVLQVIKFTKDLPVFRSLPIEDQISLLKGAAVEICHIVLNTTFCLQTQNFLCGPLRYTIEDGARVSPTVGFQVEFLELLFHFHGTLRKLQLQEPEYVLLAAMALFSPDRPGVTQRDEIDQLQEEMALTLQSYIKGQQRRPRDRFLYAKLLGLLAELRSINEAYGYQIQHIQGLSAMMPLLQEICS
Sequence of Thyrotropin receptor (Homo sapiens) (P16473 whole entry, looked up): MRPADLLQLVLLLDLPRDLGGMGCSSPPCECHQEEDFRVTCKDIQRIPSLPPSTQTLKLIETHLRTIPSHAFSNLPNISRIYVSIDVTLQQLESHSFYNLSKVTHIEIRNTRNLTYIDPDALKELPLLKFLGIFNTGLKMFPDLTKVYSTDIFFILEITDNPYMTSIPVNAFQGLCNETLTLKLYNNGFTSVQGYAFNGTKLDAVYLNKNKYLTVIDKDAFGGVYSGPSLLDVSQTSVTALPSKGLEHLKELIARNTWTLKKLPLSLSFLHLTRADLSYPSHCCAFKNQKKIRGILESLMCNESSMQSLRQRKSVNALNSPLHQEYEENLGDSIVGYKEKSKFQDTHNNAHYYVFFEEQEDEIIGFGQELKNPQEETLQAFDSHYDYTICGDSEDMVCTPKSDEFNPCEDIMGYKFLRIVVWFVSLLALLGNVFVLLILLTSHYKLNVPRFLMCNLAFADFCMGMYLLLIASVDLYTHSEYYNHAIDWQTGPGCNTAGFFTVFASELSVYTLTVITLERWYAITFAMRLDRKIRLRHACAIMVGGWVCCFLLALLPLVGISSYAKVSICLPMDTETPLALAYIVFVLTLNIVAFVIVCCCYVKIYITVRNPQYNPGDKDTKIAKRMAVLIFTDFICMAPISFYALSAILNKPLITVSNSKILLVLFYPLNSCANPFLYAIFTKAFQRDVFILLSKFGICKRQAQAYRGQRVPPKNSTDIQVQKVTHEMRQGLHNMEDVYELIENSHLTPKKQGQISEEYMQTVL

As for `CCOC(=O)C1(c2ccccc2)CCN(CCC(C#N)(c2ccccc2)c2ccccc2)CC1`, the Potency entry in assay [1], in [2], in assay [3], in [4], in [5] and in assay [6] was “inactive” in each case. For the same compound, the Potency result in assay [7], in assay [8], in assay [9], in [10], in [11] and in assay [12] was “inactive” throughout. For the same compound, the Potency result in [13] and in assay [14] was “inactive” in each case.

Consider `[Cl][Sb]([Cl])[Cl]`, for which, in assay [1], the Potency was 21.7 µM (active). In addition, the Potency entry in assay [2], in assay [3], in [4], in [5], in [15] and in assay [7] was “inactive” throughout. Further, the Potency result in assay [10], in assay [11], in [13] and in [14] was “inactive” each time.

For the compound `Fc1cccc(Cl)c1CCl`, the Potency result in [1], in assay [2], in assay [3], in assay [4], in assay [5] and in assay [6] was “inactive” each time. For the same compound, the Potency entry in assay [7], in assay [8], in assay [9], in assay [11], in [13] and in assay [14] was “inactive” each time. Further, in assay [16], the outcome was inactive.

Consider `O=C1C=CC(=O)c2ccccc21`, for which the Potency in [1] was 61.1 µM (active); in assay [2], 20 µM (active); in assay [3] it was 54.5 µM (active); in assay [4], 43.3 µM (active); in assay [6], 61.1 µM (active); in [17] it was 34.4 µM (active). Moreover, the Potency is 20.1 µM (active) in assay [10]; 27.3 µM (active) in assay [19]; 21.9 µM (active) in [11]; 5.49 µM (active) in assay [12]; 24.5 µM (active) in assay [14]. Besides, the Potency entry in assay [15], in [18] and in [13] was “inactive” throughout.

Consider `CCOP(=S)(OCC)SCS(=O)(=O)C(C)(C)C`, for which the Potency result in assay [1], in assay [2], in [3], in assay [4], in assay [5] and in assay [6] was “inactive” each time. Further, the Potency entry in [7], in assay [10], in assay [11], in assay [12], in assay [13] and in [14] was “inactive” in each case. Further, the call in assay [16] was inactive.

Consider `Cc1cccc(OP(=O)(Oc2cccc(C)c2)Oc2cccc(C)c2)c1`, for which the Potency result in assay [1], in assay [2], in [3], in assay [4], in [5] and in [6] was “inactive” throughout. Moreover, the Potency result in assay [7], in assay [9], in assay [10], in [11], in [12] and in [13] was “inactive” each time. Moreover, in assay [14], the Potency result is “inactive”. Also, the Potency in [15] was 30.6 µM (active). Besides, the outcome in [16] was inactive.

As to `ClC1=C(Cl)[C@]2(Cl)[C@@H]3[C@@H]4C[C@@H]([C@H]5O[C@@H]45)[C@@H]3[C@@]1(Cl)C2(Cl)Cl`, the Potency in [1] was 54.5 µM (active); in assay [6], 61.1 µM (active); in assay [17], 61.1 µM (active); in assay [7], 1.93 µM (active); in assay [9], 17.9 µM (active); in assay [10] it was 50.5 µM (active). Also, the Potency in assay [19] is 43.3 µM (active); in assay [11] it was 43.6 µM (active); in assay [13], 43.6 µM (active). Further, the Potency entry in assay [2], in assay [3], in assay [4] and in assay [18] was “inactive” each time.

For the compound `O=c1[nH]c2ccccc2n1C1CCN(CCCC(c2ccc(F)cc2)c2ccc(F)cc2)CC1`, the Potency was 30.6 µM (active) and 26.6 µM (active) in assay [1]; 54.5 µM (active) in assay [3]; 54.5 µM (active) in assay [4]; 24.3 µM (active) and inactive in [6]; 27.3 µM (active) and 26.6 µM (active) in [17]; 45 µM (active) in assay [10]. Moreover, the Potency is 10.9 µM (active) and 13.3 µM (active) in assay [19]; 43.6 µM (active) and inactive in [11]; 17.4 µM (active) and 16.9 µM (active) in assay [12]; 30.9 µM (active) and inactive in [14]. The Potency result in assay [2] and in [7] was “inactive” throughout. For the same compound, the activity change, positive = activation in assay [20] (at 42.5 µM (top of the series)) is -52.6% (inactive); in assay [20] (at 92.4 µM (top of the series)), -79.9% (inactive).
